Screening data (PubChem)
PME-1 primary = PME-1 (human) inhibition; recombinant PME-1, FP-Rh probe fluorescence polarization; inhibition, % at 5.9 µM; hit rate 0.53% among 320,000; AID 2130;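 active means inhibition above the campaign mean of all compounds plus 3 SD, cut at about 26% in these data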;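 further: competitive labeling of PME-1 active site by serine hydrolase directed probe; 0% = PME-1 with DMSO and 100% = wells lacking PME-1 enzyme; inhibitors block probe labeling so polarization falls and inhibition rises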
PRMT1 inh = PRMT1 (human) inhibition, primary screen; hit rate 1.3% among 370,000; inhibition, % at 2.79 µM; recombinant PRMT1, activity-based probe fluorescence polarization; AID 652257;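 active means inhibition above about 21% made by adding two undisclosed values, limit read from the data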
PAD4 FP inh = blocks human protein arginine deiminase 4 | Q9UM07 | recombinant PAD4, RCA probe fluorescence polarization | inhibition, % at 6.36 µM | hit rate 0.41% among 330,000 | AID 485272;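 active means percent inhibition above a cutoff equal to the mean of all tested compounds plus 3 SD, cut at about 15% in these data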;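 further: 0% = PAD4 with RCA probe and DMSO and 100% = probe without PAD4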
SIAE primary = blocks human sialic acid acetylesterase. Q9HAT2. SIAE FP-Rh probe binding, fluorescence polarization. inhibition, % at 9.66 µM. hit rate 0.69% among 370,000. AID 1053197;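 active means inhibition above a cutoff: mean of compounds within the control limits plus 3 SD of those, cut at about 17% in these data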;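 further: 0% = plate median of compound wells and 100% = probe without SIAE protein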
TCR CD3 inh = blocks the human TCR-CD3 interaction. inhibition, % at 9.4 µM. hit rate 0.37% among 360,000. TAMRA-labeled TCR probe fluorescence, biochemical. AID 651800; in the data active means inhibition above about 19%;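 further: recombinant mutant TCR 2C K166C tagged with TAMRA read by polarization; 0% = receptor in buffer alone and 100% = receptor with positive control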
Fam108B counter = Fam108B inhibition, counter-screen for RBBP9 inhibitors; recombinant Fam108B, FP-Rh probe fluorescence polarization; inhibition, % at 9.51 µM; hit rate 0.33% among 300,000; AID 1947;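 active means inhibition above the screen mean inhibition plus 3 SD, computed separately per campaign, cut at about 18% in these data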;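 further: inhibitors lower polarization as less probe binds the enzyme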
* marks the source's active call; other numbers are inactive results; . = no result given. An excerpt weighted towards active compounds, which were near 2.6% of everything screened.

SMILES	PME-1 primary	PRMT1 inh	PAD4 FP inh	SIAE primary	TCR CD3 inh	Fam108B counter
c1ccc(-c2ccc(C3CCCN3)cc2)cc1 (stereo not given)	33*	0	-1	0	5	-1
COc1ccc(Nc2cnn(-c3nc4ccccc4s3)c(=O)c2Cl)cc1	29*	1	-3	-5	-8	2
C(=Cc1c[nH]c2ccccc12)c1ccc2ccccc2n1	.	5	.	14	-6	.
COC(=O)[C@H](C(C)C)N(Cc1cn(Cc2ccc(C)cc2)nn1)S(=O)(=O)c1ccccc1Br	.	0	.	-1	.	.
COCCNC(=O)c1c[nH]c2cc(OC)c(OC)cc2c1=O	-3	25*	-8	-3	3	-1
Cc1oc2c(c1C(=O)O)C(=O)c1ccccc1C2=O	4	6	9	-4	8	3
COc1cc(/C=N\Nc2nc3ccccc3[nH]2)cc(OC)c1OC	-43	5	-4	13	-6	7
COC(=O)c1cccc(N2C(=O)C(Cl)=C(N3CCOCC3)C2=O)c1	2	13	-8	6	1	-2
COC(=O)/C(=C(/F)Sc1cc(C)c(O)c(C)c1)C(F)(F)F	-6	.	16*	.	.	-3
Cc1c(C(=O)N(Cc2ccc(N(C)C)cc2)CC2CCCO2)oc2ccccc12 (stereo not given)	-3	-5	-1	-1	2	2
COc1ccccc1N(CC(=O)NCc1ccco1)S(=O)(=O)c1ccc(C)cc1	1	21*	0	-12	6	1
CCCCOCCCNC(=O)C[C@@H]1C(=O)N(Cc2ccc(OC)cc2)C2=CCN(C(=O)OC(C)(C)C)C[C@]21C(=O)OCC	.	-4	.	7	.	.
Cc1ccc2nc(=O)c(NNc3ccccc3)cnc2c1	41*	6	-2	4	-7	4
O=C(NCC(c1ccccc1)c1ccccc1)[C@H](Cc1ccccc1)NC1(C(=O)NC2CCCCC2)CCCCCC1	.	-2	.	-2	.	.
C=CCSC1=C(C#N)C(c2ccccc2OCC)CC(=O)N1 (stereo not given)	0	22*	-6	10	-4	1
O=C(Nc1ccccc1C(F)(F)F)NC1(C(=O)N2CCOCC2)CCCCC1	.	23*	.	0	10	.
Cn1c(SCC(=O)c2ccc3c(c2)OCO3)nnc1C1COc2ccccc2O1 (stereo not given)	-2	22*	-2	-4	7	-3
O=C(N=Nc1c(O)[nH]c2ccccc12)c1cccs1	28*	-1	3	-2	0	5
CCOC(=O)C1=C(C)NC(=S)NC1c1ccc(-c2cccc(Cl)c2C)o1 (stereo not given)	0	22*	-4	2	-1	4
CCN1CCN(c2cc(C(C)C)nc3c(-c4ccccc4)c(C)nn23)CC1	4	-4	0	18*	3	2
Cc1oc(-c2cccs2)nc1CS(=O)CC(=O)NCCc1ccccc1 (stereo not given)	8	22*	-8	-5	-6	-2
Cc1ccc(NC2=C([N+](=O)[O-])CS(=O)(=O)C2)cc1	4	3	-2	1	4	2
COc1ccccc1NC(=O)CCC(=O)Nc1nnc(C(F)(F)F)s1	89*	-2	2	7	1	0
COc1ccc(NC(=O)Nc2ccc3c(c2)C(=O)N([C@H](C)CO)C[C@H](C)[C@@H](CN(C)S(C)(=O)=O)O3)cc1	.	0	1	-1	-16	.
CCn1c(NCc2ccc3c(c2)OCO3)nc2ccccc21	-2	-3	2	3	-9	-6
CN(C)CCCn1c(=S)[nH]c2ccccc2c1=O	0	12	-1	-3	-7	-1
Cc1cc(N2CCN(Cc3ccc4c(c3)OCO4)CC2)n2nc(C)nc2n1	.	3	.	1	.	.
Cc1cccc2sc(NNC(=O)c3cc(=O)c4ccccc4o3)nc12	47*	14	4	13	-1	4
Cn1c(=O)c2c(SCC(=O)Nc3ccccc3F)nc(C3CC3)nc2n(C)c1=O	-2	5	-2	1	2	2
COc1ccc(NCc2nnc(SCC(=O)Nc3cc(C)cc(C)c3)o2)cc1	7	24*	-8	8	-1	4
